Compounds without any hit were thinned out: in the full panel of roughly 83,000, 20% have a hit.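 Single-dose data. Exposure time 48 hours. Values below 10 considered active.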 Calls of active or inactive are those of the source.
Each molecule was assayed on CCRF-CEM leukemia (assay: NCI-60 one-dose screen, 48 h (100 = growth as untreated, 0 = no growth, -100 = all killed)). Details: 10 µM unless noted.

Compound | growth
O=S(=O)(Nc1cc(Sc2cccc3cccnc23)c(O)c2ccccc12)c1ccccc1 | 4.22% (active)
CCOC(=O)c1nn(CC(O)c2ccccc2)c(NC(=O)Nc2cccc(F)c2)c1C (configuration not stated) | 96.7% (inactive)
Cn1ccc(=O)nc1 | 86.7% (inactive)
CNCc1cccc2c1OCCOCCOCCNS(=O)(=O)c1ccc(cc1)-c1cnc(N)c(n1)C(=O)N2 | 7.66% (active)
C=C(C)[C@@H]1CC[C@]2(C(=O)N3CCN(C)CC3)CC[C@]3(C)[C@H](CC[C@@H]4[C@@]5(C)CC[C@H](OC(=O)c6ccccc6C(=O)O)C(C)(C)[C@@H]5CC[C@]43C)[C@@H]12 | 97.1% (inactive)
CCNc1ccc(-c2nc3ccccc3n3cccc23)cc1 | 68.2% (inactive)
CSc1nc(C)c([N+](=O)[O-])c(N)n1 | 62.5% (inactive)
O=c1cc(-c2ccccc2)[nH]c2ncc(-c3ccc(F)cc3)n12 | 56.3% (inactive)
N#Cc1cccc(C2C3=C(COC3=O)N(CCO)c3cc4c(cc32)OCO4)c1 (configuration not stated) | 7.91% (active)
COC(=O)c1nc(-c2ccccc2)oc1S(=O)(=O)NCC(c1ccc(Cl)cc1)N1CCOCC1 (configuration not stated) | -21% (active)
CC1(C)CC[C@]2(C(=O)N[C@H](CO)Cc3ccccc3)CC[C@]3(C)C(=CC[C@@H]4[C@@]5(C)CCCNC(C)(C)[C@@H]5CC[C@]43C)[C@@H]2C1 | 41.8% (inactive)
COc1ccc(C(=O)Cn2c(C(=O)c3ccc(OC)cc3)nc3ccccc32)cc1 | 0.632% (active)
COc1ccc(C2=CC(c3cc(OC)c(OC)c(OC)c3)n3ncnc3N2)cc1 (configuration not stated) | 13.8% (inactive)
COc1ccc(C(=O)Cn2c(C(=O)c3ccc(Cl)cc3)nc3ccccc32)cc1 | 39.2% (inactive)

These molecules were tested on MOLT-4 leukemia in the same assay as above. Details: 10 µM unless noted.

Compound | growth
C=C1C(=O)O[C@H]2[C@H]1CC/C(COC(=O)NCc1ccc(Cn3c(=O)sn(-c4ccc(C#N)cc4)c3=O)cc1)=C\CC[C@@]1(C)O[C@@H]21 | 30% (inactive)
COc1cccc(/C=N/NC(=O)c2ccccc2N2CCCC2)c1O | 30.7% (inactive)
CCNC(=O)Oc1ccc(/C(=C(/CC)Cc2ccccc2)c2ccc(OCCN3CCCC3)cc2)cc1 | 75.9% (inactive)
CCCCNc1cc(-c2cn[nH]c2-c2cc(C)cc(OC)c2)nc(-c2cccnc2)n1 | 82.6% (inactive)
O=C(O)COc1ccc(Cl)c(Cl)c1 | 101% (inactive)
CS(=O)(=O)c1ccc(NC(=O)c2ccccc2)nc1 | 71.3% (inactive)
CCOC(=O)c1nn(CC(O)c2ccccc2)c(NC(=O)Nc2cccc(F)c2)c1C (configuration not stated) | 99.2% (inactive)
CSc1nc(C)c([N+](=O)[O-])c(N)n1 | 93.4% (inactive)

Source: PubChem BioAssay (NCI)
